Screening results from PubChem.
Luc counter – Counterscreen for Luciferase (Kinase-Glo TM) Inhibition | Kinase-Glo luciferase, ATP luminescence, 8 min | Potency, µM (series often up to 38.3 µM), inactives show at the highest dose activity change, negative = inhibition, usual class: inhibitors | hit rate 0.28% among 200,000; also: nearly all actives have a fitted effect of over 60% in size
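Light output from Kinase-Glo luciferase with luciferin and 10 uM ATP in 50 mM imidazole pH 7.2, KCl, MgCl2, Tween 20, BSA; compound pin-delivered, 8-min ambient incubation, then luminescence read.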
RORgamma inh – qHTS for inhibitors of ROR gamma transcriptional activity | Drosophila S2 Gal4-RORgamma UAS-luciferase reporter, 20 h | Nuclear receptor ROR-gamma (Mus musculus), P51450 | Potency, µM (doses to about 53.6 µM), for the others: at the top dose activity change, negative = inhibition, actives largely listed as inhibitors | AID 2551, 2010 | hit rate 5.4% among 310,000; also: nearly all actives have a fitted effect of over 60% in size
Target sequence (P51450 whole entry, looked up, the tested form may be a part): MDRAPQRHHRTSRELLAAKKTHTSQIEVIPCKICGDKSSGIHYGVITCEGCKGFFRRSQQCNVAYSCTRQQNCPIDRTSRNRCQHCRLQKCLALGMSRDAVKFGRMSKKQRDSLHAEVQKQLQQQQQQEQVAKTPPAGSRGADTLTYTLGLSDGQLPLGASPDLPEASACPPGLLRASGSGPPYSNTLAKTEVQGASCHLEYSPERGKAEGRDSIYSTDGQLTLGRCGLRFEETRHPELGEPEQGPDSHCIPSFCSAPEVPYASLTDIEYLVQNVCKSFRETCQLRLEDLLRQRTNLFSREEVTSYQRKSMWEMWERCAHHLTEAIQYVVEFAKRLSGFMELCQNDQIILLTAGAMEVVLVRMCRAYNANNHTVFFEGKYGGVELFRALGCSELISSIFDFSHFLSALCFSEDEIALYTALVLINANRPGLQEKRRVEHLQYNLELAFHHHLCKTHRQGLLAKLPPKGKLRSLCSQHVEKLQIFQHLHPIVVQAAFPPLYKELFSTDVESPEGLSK
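Luciferase reporter read in Schneider cells carrying Gal4-RORγ (mouse) and UAS-Photinus luciferase; cells given compound 1 h before 700 uM copper sulfate induction, then incubated 20 h at ambient temperature.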
Gal4-VP16 FLuc – VP16 counterscreen qHTS for inhibitors of ROR gamma transcriptional activity; Drosophila S2 Gal4-VP16 UAS-luciferase, luminescence, 20 h; Potency, µM (series often up to 53.6 µM), inactives show at the highest dose activity, negative = inhibition, hits mostly inhibitors; hit rate 3.5% among 310,000; AID 2546, 2010;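 also: Gal4-VP16 expression switched on by copper sulfate through the metallothionein promoter; nearly all actives have a fitted effect of over 50% in size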
Numbers without * were called inactive; u = inconclusive; x = not tested or not shown; [ ] = dose if it differs, or a comment. Hits are enriched below; roughly 6.4% of the tested compounds scored in any of these assays. Calls follow the shape of the dose curve; as a rule, active = well fitted curve in the direction sought with a large enough effect; inconclusive = small, poorly fitted or top-dose-only effect, or another doubt; inactive = no such curve, though single readings can be large; an effect the other way counts as inactive or inconclusive. % is scaled to controls: 0 for no effect and ±100 for the full control effect; potency is read from the fitted curve at half-maximal effect.

SMILES	Luc counter	RORgamma inh	Gal4-VP16 FLuc
Cc1cc(C)cc(NC(=S)NCc2cccs2)c1	0%	2.2µM*	11µM*
CCCCN1CCc2c(c3ccccc3n2Cc2ccccc2)C1	x	13%	2%
c1ccc(-c2nnc(SCc3nc4ccccc4[nH]3)n2Cc2ccco2)cc1	-5%	11µM*	u
CCOCCCn1c(=S)[nH]c2ncccc2c1=O	-3%	10µM*	u
Cc1cc(C)n2nc(CC(=O)NNC(=O)COc3ccccc3)nc2n1	x	-14%	-1%
COc1cccc(/C=N/NC(=S)Nc2cccc(C(=O)O)c2)c1	-1%	10µM*	-16%
Cc1cc(C)nc(NC(=O)C(c2ccccc2)c2ccccc2)c1	1%	30%	14%
CCCCCC(=O)N/N=C/c1ccccc1[N+](=O)[O-]	1%	40%	15%
CCNc1nnc(-c2ccccc2OC)s1	2%	-7%	5%
O=C(COC(=O)c1ccc(Cl)nc1)NCCC1=CCCCC1	2%	9%	1%
O=C(CSc1nnc(CNC(=O)c2ccccc2)o1)NCCc1ccccc1	x	u	-19%
Cc1ccc(C2=NNC3(CCOC(C)(C)C3)S2)cc1 (configuration not stated)	1%	5.6µM*	7.9µM*
CC(NC(=O)C1CCC1)c1ccccc1 (configuration not stated)	-1%	-28%	-1%
CCc1cc2c(N3CCCCC3)ncnc2s1	-3%	u	35µM*
COc1ccc(-n2ncc3c2CC(C)(C)CC3NC(=O)CCn2cncn2)cc1 (configuration not stated)	x	9%	-29%
CC(Sc1ncc(C(F)(F)F)cc1Cl)C(=O)NCC1CCCO1 (configuration not stated)	x	28%	-16%
Cc1ccc(-n2c(-c3ccccc3)n[nH]c2=S)c(C)c1	x	5µM*	4.5µM*
O=C(CN(C(=O)c1csnn1)c1ccc(Br)cc1)NC1CCCCC1	x	5%	14%
N#CCCn1c(=O)c(-c2ccccc2)nc2cnc(Oc3ccccc3)nc21	1%	2%	-6%
Cc1ccccc1S(=O)(=O)NCc1cccnc1	0%	1%	2%
COc1cccc(CN2CCNC(=O)C2CC(=O)N(C)C2CCOCC2)c1OC (configuration not stated)	x	0%	u
COc1cccc(C(=O)Nc2ccc(NC(=O)C3CCCCC3)nc2)c1	x	23%	6%
Cc1nnsc1SCCNC(=O)Nc1ccc(Cl)cc1	4%	43%	-4%
N#C/C(=C(/O)COc1ccc(Br)cc1)c1nnc2n1CCCCC2	4%	-21%	u
Cc1oc(CC(C)C)cc1C(=O)NCCCC(=O)O	-3%	u	-3%
SMILES	Luc counter	RORgamma inh	Gal4-VP16 FLuc
S=C(Nc1ccc(Nc2ccccc2)cc1)N1CCN(c2ncccn2)CC1	4%	3%	4%[10 µM]
C=CCc1c(C)nc2c(C)cccc2c1SC(=N)N	x	-10%	-9%
CC(C)NC(=O)CN1CCC(c2ccccc2)C(O)C1 (configuration not stated)	-6%	23%	-1%
Cc1noc(C)c1C(=O)N1CCC(C(=O)c2ccccc2)CC1	x	-8%	-12%
O=C(NC(=S)Nc1ncc(Br)cc1Br)c1ccccc1	x	8.9µM*	18µM*
C=CCn1c(C)cc(C(=O)CSc2nc3ccccc3[nH]2)c1C	-7%	10µM*	13µM*
CCc1ccc(CNC(=O)CCc2nnc(Cc3cccc(C(F)(F)F)c3)o2)nc1	4%	26%	-4%
CSc1ccc(NC(=O)Nc2cc(C)ccn2)cc1	-4%[7.66 µM]	8.9µM*	u
COC(=O)C1=C(C)NC(C)=C([N+](=O)[O-])[C@@H]1c1ccccc1C(F)(F)F	1%[39.9 µM]	-2%	3%
CC1=c2c(oc3cc(O)c(Nc4c(C)cc(O)cc4O)c(C)c23)=CC(=O)C1=Nc1c(C)cc(O)cc1O	-18%[7.66 µM]	x	x
COc1cccc(/C=N/Nc2ccc(C(=O)O)cc2)c1O	8.9µM*	0.032µM*	u
CCCC[C@@H]1C[C@H]1C(NS(=O)(=O)c1cccc2cccnc12)c1ccc(-c2ccccc2)cc1 (some centres not stated)	1%	-9%	-6%
O=c1oc2ccccc2cc1-c1csc(NN=C2CCCCC2)n1	-4%	u	-24%
COC(=O)c1ccc(-n2cc(-c3ccc(OC)cc3)[nH]c2=S)cc1	-2%	3.2µM*	u
FC(F)(F)c1cccc(NC(=S)N(CCCN2CCCC2)Cc2cccn2Cc2ccc(Cl)cc2)c1	1%	14µM*	u
Cc1nc(NC(=S)NC(=O)COc2ccc(Cl)cc2)ccc1Br	0%	-35%	-6%
Cc1cc(C(=O)NC(=S)Nc2cccc(C(=O)O)c2C)ccc1[N+](=O)[O-]	3%	0%	-9%
Cc1cc(C)n(-c2nc3ccccc3nc2N2CCCCCC2)n1	1%	11µM*	-12%
COc1ccc(-c2cc(-c3c(O)c(OC)c4occc4c3OC)[nH]n2)cc1OC	-3%	7.9µM*	8.9µM*
N#C/C(=C/c1ccc(N2CCCCC2)cc1)c1cccc(F)c1	-3%	-24%	-50%
COc1ccc(C(=O)NNS(=O)(=O)c2ccccc2)cc1OC	x	2%[1.91 µM]	-6%
CCn1c(Cc2c(C)[nH]c3ccccc23)n[nH]c1=S	0%	-35%	-2%
Cc1ccccc1/C=N/Nc1nc2ccccc2[nH]1	2%	7.1µM*	-93%
COc1ccc(NC(=O)C2(S(=O)(=O)c3ccc(C)cc3)CC2)cc1OC	x	-28%	5%
CCCCn1c(N)c(N(Cc2ccccc2OC)C(=O)C(C)Oc2ccc(Cl)cc2)c(=O)[nH]c1=O (configuration not stated)	x	0%	0%
SMILES	Luc counter	RORgamma inh	Gal4-VP16 FLuc
CSc1nnc(NC(=O)c2ccc(S(=O)(=O)N(C)C)cc2)s1	-3%	-1%	-5%
O=C(CN1CCN(C(=O)c2ccccc2)CC1)Nc1ncc(Br)cc1Br	-1%	-1%	5%
Cc1ccc(S(=O)(=O)N2CCOCC2)cc1C(=O)NC(=S)N1CC(C)OC(C)C1 (configuration not stated)	x	4.5µM*	16µM*
COc1ccc(O)c(/C=N/NC(=S)Nc2cccnc2)c1	-1%	6.3µM*	-23%
CC[C@H](CC[C@H](C)[C@@H]1CC[C@@H]2[C@H]3CC=C4C[C@@H](O)CC[C@]4(C)[C@H]3CC[C@]21C)C(C)C	4%[17.1 µM]	0%[16.9 µM]	-2%[17 µM]
CN(CC(=O)Nc1cccc(F)c1)C(=O)CC1CC2CCC1C2 (configuration not stated)	x	-1%	3%
O=c1c(-c2n[nH]c(=S)n2-c2ccccc2)cccn1Cc1cccc(Cl)c1	-1%	13µM*	-9%
CC(=O)N/N=C/c1c(C)[nH]n(-c2ccccc2)c1=O	-1%	5µM*	11µM*
CC(=O)Oc1ccc(C(=O)Nc2ccc(C3(C#N)CCCC3)cc2)cc1	x	0.35µM*	0.4µM*
